Compound activity from PubChem BioAssay.
In the library only some 20% were active in any assay of this set; here they are far more common.
Pf growth 48h: P. falciparum growth inhibition at 48 hours (one generation); P. falciparum luciferase growth in erythrocytes, 48 h; Potency, µM (top dose mostly 28.7 µM), usual class: inhibitors; hit rate 5.9% among 310,000
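First compound was added to culture medium, then infected red cells at 0.1% parasitemia and 2% hematocrit (final). After incubation at 37 C under 5% CO2, luciferase detection reagent was dispensed and light output recorded.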
CHX counter: counter-screen for Shiga toxin inhibitors: cycloheximide protein synthesis inhibition; cell reporter, cycloheximide protein synthesis inhibition counterscreen; max response, %; hit rate 12% among 300,000; in the data active = max response mostly above about 13%, no sharp cut-off; inactive = mostly below about 14%; note: read at 38.3 µM for the half of the compounds with a filed dose
Shiga toxin inh: inhibitors of Shiga toxin in Vero cells; inhibition, % at 38.7 µM; hit rate 9.2% among 290,000; Vero cells, Shiga toxin protein synthesis inhibition reporter; in the data active = inhibition mostly above about 28%, no sharp cut-off; inactive = mostly below about 43%
Pf growth 96h: P. falciparum growth inhibition at 96 hours; AID 504834; P. falciparum luciferase reporter growth, 96 h; hit rate 6.9% among 320,000; Potency, µM (top dose mostly 28.7 µM), usual class: inhibitors
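Readout is luminescence from an integrated firefly luciferase in P. falciparum. Red cells, 2% hematocrit and 0.05% parasitemia final, were cultured with compound through two parasite generations (96 hours) at 37 C, 5% CO2.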
HCMV antiviral: blocks human cytomegalovirus replication | HFF cells, HCMV-luciferase reporter, 72 h; active compounds read low | activity change, negative = inhibition, % at 57.5 µM | hit rate 4.5% among 410,000 | AID 1259415; in the data active = activity change below about -60%; inconclusive = no clear call, values can overlap the other calls; inactive = above about -39%
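Screen run at 2 compound doses on HFFs infected with reporter HCMV, MOI 1 PFU/cell. Luciferase activity from cell lysates at 72 h post infection gave inhibition relative to buffer-only and Salinomycin wells.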
Each line names hits and unclear results; the compound was inactive in the other large screens. Unless noted, calls come from the whole dose curve; as a rule, active = well fitted inhibition curve with a large enough effect; inconclusive = small, poorly fitted or top-dose-only effect, or another doubt; inactive = no such curve, though single readings can be large or run the other way.

O=C(CCN1C(=O)/C(=C/C=C/c2ccccc2)SC1=S)Nc1ccccn1	HCMV antiviral -64.8
CCCc1ccc2oc(C(=O)NCCc3cnn(C)c3)c(C)c2c1	CHX counter 34, Shiga toxin inh 104
CC(C)[C@@]1(c2ccccc2)ON(c2ccccc2C(F)(F)F)C1=O	Pf growth 48h 1.7µM, Pf growth 96h inconclusive (no result: CHX counter, Shiga toxin inh, HCMV antiviral)
Cc1ccc(-n2ncc3ccccc3c2=O)cc1Cl	CHX counter 38, Shiga toxin inh 114
CC(C)(C)c1csc(NC(=O)CS(=O)(=O)c2ccccc2)n1	CHX counter 39, Shiga toxin inh 127
Cc1csc(NC(=O)CS(=O)(=O)c2ccccc2)n1	CHX counter 28, Shiga toxin inh 48, Pf growth 96h inconclusive
O=C(Nc1ccc(Cl)c(Cl)c1)Nc1ccc(Br)cc1F	Pf growth 48h inconclusive, Pf growth 96h 4.7µM, HCMV antiviral -99
O=C(COC(=O)c1ccc(=O)n(Cc2ccccc2)n1)Nc1ccc2c(c1)OCCO2	none (no result: Pf growth 96h)
CSC(=S)NN=C(C)c1cccc(C)n1	HCMV antiviral -80 (no result: Pf growth 48h, CHX counter, Shiga toxin inh, Pf growth 96h)
CCOc1ccccc1NC(=O)CCCc1nc(-c2ccccc2Cl)no1	none (no result: Pf growth 48h, CHX counter, Shiga toxin inh, Pf growth 96h)
CC1CCN(S(=O)(=O)c2cc([N+](=O)[O-])ccc2Cl)CC1	none
c1ccc(Cn2c(-c3ccco3)nc3nc4ccccc4nc32)cc1	CHX counter 28
COc1ccc(OC)c(NC(=O)CSC2=C(C#N)C(c3ccco3)C3=C(CCCC3=O)N2)c1 (centres undefined)	Pf growth 48h 9.28µM
CC(/C=C/C=C/c1ccccc1)=N/NC(=O)CNc1ccc(C)cc1	CHX counter 35, Pf growth 96h inconclusive
COc1ccccc1-n1c(SCC(=O)Nc2ccc3c(c2)OCO3)nc2c(c1=O)SCC2	Pf growth 48h inconclusive
COc1ccccc1-c1c(C)nn2c(N)c(-c3ccccc3)cnc12	CHX counter 39, Shiga toxin inh 67, HCMV antiviral -82
COc1ccc(-c2cc(-c3cccs3)c(C#N)c(SCC(=O)NCc3ccccc3)n2)cc1	Pf growth 48h inconclusive
COc1ccccc1OCC(=O)N(Cc1nnc(-c2ccccc2Cl)o1)C1CC1	none (no result: CHX counter, Shiga toxin inh)
O=C(c1ccc(Br)cc1)N1CCC2(CC1)NCCc1[nH]cnc12	none
Cc1ccnc(-n2c(-c3ccccc3)nc3ccccc3c2=O)c1	none
CCOc1ccc(/C=N/NC(=O)Cn2ccnc2C)cc1	none
CCOC(=O)Cn1ccc(NC(=O)c2ccc(F)cc2)n1	Pf growth 96h inconclusive
Cc1nnc2ccc(-c3cccc(NS(=O)(=O)c4ccccc4[N+](=O)[O-])c3)nn12	Pf growth 96h 2.9µM (no result: CHX counter, Shiga toxin inh)
COCCCNc1ccnc2c(Cl)cccc12	none
Oc1c(C(Nc2cccc(C(F)(F)F)c2)c2cccnc2)ccc2cccnc12 (centres undefined)	Pf growth 48h 9.3µM, Pf growth 96h 3.7µM
CCOC(=O)CSC1=C(C#N)C(c2ccc(C)cc2)C2=C(CCCC2=O)N1 (centres undefined)	HCMV antiviral inconclusive
COc1ccc(CCNC(=O)c2oc3ccc(OC)cc3c2C)cc1	none
O=C(Nc1ccc2nn(-c3ccccc3)nc2c1)c1cc2ccccc2o1	none (no result: Pf growth 48h, CHX counter, Shiga toxin inh, Pf growth 96h)
COc1ccc(-c2cc(-c3ccccc3)c(C#N)c(S(C)=O)n2)cc1 (centres undefined)	HCMV antiviral -99 (no result: Pf growth 48h)
COC(=O)CCCc1nc2ccccc2s1	Shiga toxin inh 32.9
CCN(CC)S(=O)(=O)c1cccc(NC(=O)c2ccc(Sc3nncn3C)c([N+](=O)[O-])c2)c1	Pf growth 48h inconclusive, Pf growth 96h inconclusive
COc1cccc(-c2csc(N3CCN(C(=O)NC45CC6CC(CC(C6)C4)C5)CC3)n2)c1	Pf growth 48h 12µM
CC(/C=C/c1ccco1)=N\NC(=O)CNc1cccc(C)c1	Pf growth 48h inconclusive, HCMV antiviral -61
CC(/C=C/C=C/c1ccccc1)=N/NC(=O)C(O)c1ccccc1 (centres undefined)	none
COc1cccc(CSc2nc(N)cc(N)n2)c1	none
COc1cccc(OC)c1C(=O)Nn1c(-c2cccc(C)c2)nc2ccccc2c1=O	Pf growth 96h inconclusive
C=C1CCCC2OC(CC3=CC4/C(C)=C/CC(C)CC(/C=C(\C)C(O)C5CC(O)C(O)C(CCC(O)/C=C/C(C)=C/CCC6=NCCC(C3)C64C)O5)OC(=O)CC3OC(C(O)C1)C(O)C3O)CC(O)C2O (centres undefined)	HCMV antiviral -78 (no result: Pf growth 48h, CHX counter, Shiga toxin inh, Pf growth 96h)
CCOc1ccccc1N(CC(=O)NC1CCCCC1)C(=O)CCC(=O)Nc1cc(C)ccn1	Pf growth 96h inconclusive
CCCOc1ccc(-c2cnc(N)s2)cc1	CHX counter 49.8, Shiga toxin inh 64.0
Cc1ccc(NC(=O)Cn2c(=O)oc3cc(S(=O)(=O)N4CCC(C)CC4)ccc32)cc1C	HCMV antiviral -69 (no result: Pf growth 48h)
CN(C)c1ccc(NC(=O)Oc2ccccc2)cc1	CHX counter 29, Shiga toxin inh 60, Pf growth 96h 0.15µM (no result: Pf growth 48h)
COc1ccccc1CNC(=O)C(CCSC)NS(=O)(=O)c1ccc2c(c1)oc(=O)n2C (centres undefined)	CHX counter 52, Pf growth 96h 2.1µM
Cc1ccc2c(c1)N(C(=O)N1CCC(C(=O)NC3CCCCCC3)CC1)CCO2	none (no result: Pf growth 48h, CHX counter, Shiga toxin inh, Pf growth 96h)
c1coc(-c2nc3nc4ccccc4nc3n2CC2CCCO2)c1 (centres undefined)	none (no result: Pf growth 48h)
Cc1ccc(CN2CCN(/N=C/c3sccc3C)CC2)c(C)c1	none
O=C(Nc1ccc(Cl)cc1)Nc1ccc(Cl)c(Cl)c1	Pf growth 48h 2.3µM, Pf growth 96h 2.7µM, HCMV antiviral -98 (no result: CHX counter, Shiga toxin inh)
Cc1nnc2ccc(-c3cccc(NS(=O)(=O)c4cc(F)ccc4F)c3)nn12	Pf growth 96h inconclusive (no result: CHX counter, Shiga toxin inh)
CCCC(=O)N(Cc1cc2cc(OC)ccc2[nH]c1=O)c1ccc(OC)cc1	none (no result: Pf growth 48h, CHX counter, Shiga toxin inh, Pf growth 96h)
CCOC(=O)C1C(=O)C=C(c2ccc(NS(C)(=O)=O)cc2)CC1c1ccco1 (centres undefined)	Pf growth 48h inconclusive, Pf growth 96h inconclusive
Cc1ccc(-n2nnc3ccccc3c2=O)cc1C	CHX counter 50, Shiga toxin inh 100
Cc1ccc(-c2csc(N/N=C/c3ccco3)n2)c(C)c1	Pf growth 48h 13µM, CHX counter 46, Shiga toxin inh 62, HCMV antiviral inconclusive
CCOC(=O)c1c(N2C(=O)CC(Sc3ccccc3C(=O)O)C2=O)sc(C)c1C (centres undefined)	Pf growth 48h 2.3µM, HCMV antiviral inconclusive
Cc1ccc(C)c(N2CCN(c3nnnn3-c3ccccc3)CC2)c1	Pf growth 48h inconclusive (no result: Pf growth 96h)
CSc1c(C#N)sc(=S)n1-c1ccc(C)cc1	Pf growth 48h inconclusive, Pf growth 96h 10µM
